Three compounds from ChEMBL document CHEMBL1961873, “Compounds: GSK PKIS; Assays: Nanosyn kinase panel” (2012) can be followed below.

Assay [1] has as its system Epidermal growth factor receptor (Homo sapiens), P00533 [T790M]. The settings on record: at 1 µM.
The test system of assay [2] is Epidermal growth factor receptor (Homo sapiens), P00533 [L858R,T790M]. The settings on record: at 0.1 µM.
For assay [3] the test system is unchanged. The settings on record: at 1 µM.
The target of assay [4] is Ephrin type-A receptor 2 (Homo sapiens) (UniProt P29317). The settings on record: at 0.1 µM.
Assay [5] shares this target. The settings on record: at 1 µM.
In assay [6] the target is T1, Ephrin type-A receptor 3 (Homo sapiens) (UniProt P29320).
T1 sequence (whole entry): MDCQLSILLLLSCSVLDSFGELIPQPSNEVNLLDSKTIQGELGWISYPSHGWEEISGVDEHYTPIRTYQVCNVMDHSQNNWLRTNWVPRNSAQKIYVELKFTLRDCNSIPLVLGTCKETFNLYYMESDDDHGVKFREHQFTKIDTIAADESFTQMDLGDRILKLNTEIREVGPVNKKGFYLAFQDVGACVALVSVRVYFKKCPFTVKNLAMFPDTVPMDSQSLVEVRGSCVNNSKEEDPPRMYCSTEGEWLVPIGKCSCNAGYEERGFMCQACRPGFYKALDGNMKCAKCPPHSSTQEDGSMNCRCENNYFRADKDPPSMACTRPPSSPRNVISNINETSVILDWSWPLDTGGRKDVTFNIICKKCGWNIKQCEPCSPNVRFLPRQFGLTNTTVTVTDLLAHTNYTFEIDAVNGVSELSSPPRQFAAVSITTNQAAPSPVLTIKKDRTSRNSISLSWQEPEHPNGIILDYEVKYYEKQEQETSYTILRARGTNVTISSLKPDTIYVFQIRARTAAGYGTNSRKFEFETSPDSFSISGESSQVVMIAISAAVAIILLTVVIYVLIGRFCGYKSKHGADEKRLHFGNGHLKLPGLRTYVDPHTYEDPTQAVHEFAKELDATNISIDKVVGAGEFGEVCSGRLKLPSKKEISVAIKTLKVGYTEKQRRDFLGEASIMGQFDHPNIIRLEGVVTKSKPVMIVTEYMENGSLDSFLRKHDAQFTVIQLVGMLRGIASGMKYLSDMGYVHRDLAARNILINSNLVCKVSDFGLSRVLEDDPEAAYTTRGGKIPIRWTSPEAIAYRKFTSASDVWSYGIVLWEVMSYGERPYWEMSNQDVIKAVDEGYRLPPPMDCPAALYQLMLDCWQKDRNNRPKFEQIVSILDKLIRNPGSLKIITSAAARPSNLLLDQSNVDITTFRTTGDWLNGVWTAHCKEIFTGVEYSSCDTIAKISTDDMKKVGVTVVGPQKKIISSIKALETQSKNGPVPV
The note with it: at 0.1 µM.

The target of assay [7] is T1, Ephrin type-A receptor 3 (Homo sapiens). The note with it: at 1 µM.
Assay [8] has as its target Ephrin type-A receptor 4 (Homo sapiens) (UniProt P54764). The settings on record: at 0.1 µM.
The target is the same in assay [9]. The settings on record: at 1 µM.
The target of assay [10] is T2, Ephrin type-B receptor 2 (Homo sapiens) (UniProt P29323).
T2 sequence (whole entry): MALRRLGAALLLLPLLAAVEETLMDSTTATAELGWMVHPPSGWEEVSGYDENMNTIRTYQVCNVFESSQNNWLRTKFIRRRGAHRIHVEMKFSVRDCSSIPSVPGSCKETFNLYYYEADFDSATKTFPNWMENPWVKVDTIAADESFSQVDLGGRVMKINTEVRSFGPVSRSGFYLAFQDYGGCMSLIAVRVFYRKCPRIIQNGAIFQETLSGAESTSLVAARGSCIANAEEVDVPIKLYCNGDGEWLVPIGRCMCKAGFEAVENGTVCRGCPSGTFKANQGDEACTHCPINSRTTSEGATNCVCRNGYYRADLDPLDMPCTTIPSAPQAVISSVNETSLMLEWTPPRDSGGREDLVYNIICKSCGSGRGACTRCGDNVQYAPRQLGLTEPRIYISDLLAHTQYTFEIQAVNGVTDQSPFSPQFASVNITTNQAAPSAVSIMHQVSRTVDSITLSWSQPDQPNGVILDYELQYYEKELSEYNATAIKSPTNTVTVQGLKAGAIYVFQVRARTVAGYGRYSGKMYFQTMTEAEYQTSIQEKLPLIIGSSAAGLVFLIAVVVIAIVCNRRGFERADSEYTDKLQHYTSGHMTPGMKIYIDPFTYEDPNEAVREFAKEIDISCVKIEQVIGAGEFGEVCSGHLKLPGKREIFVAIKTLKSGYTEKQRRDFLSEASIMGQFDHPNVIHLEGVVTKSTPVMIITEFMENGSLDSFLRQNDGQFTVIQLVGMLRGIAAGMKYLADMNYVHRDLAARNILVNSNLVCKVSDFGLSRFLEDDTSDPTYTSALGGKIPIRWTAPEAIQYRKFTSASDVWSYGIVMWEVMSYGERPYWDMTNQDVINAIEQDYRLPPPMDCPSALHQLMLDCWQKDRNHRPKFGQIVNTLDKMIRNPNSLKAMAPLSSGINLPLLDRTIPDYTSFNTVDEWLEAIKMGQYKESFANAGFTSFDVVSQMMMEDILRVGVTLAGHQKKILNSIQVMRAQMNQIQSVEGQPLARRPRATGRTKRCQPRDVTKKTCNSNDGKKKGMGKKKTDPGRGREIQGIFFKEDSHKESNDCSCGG
The settings on record: at 0.1 µM.

Assay [11] has as its target T2, Ephrin type-B receptor 2 (Homo sapiens). The note with it: at 1 µM.
Assay [12] has as its target T3, Ephrin type-B receptor 3 (Homo sapiens) (UniProt P54753).
T3 sequence (whole entry): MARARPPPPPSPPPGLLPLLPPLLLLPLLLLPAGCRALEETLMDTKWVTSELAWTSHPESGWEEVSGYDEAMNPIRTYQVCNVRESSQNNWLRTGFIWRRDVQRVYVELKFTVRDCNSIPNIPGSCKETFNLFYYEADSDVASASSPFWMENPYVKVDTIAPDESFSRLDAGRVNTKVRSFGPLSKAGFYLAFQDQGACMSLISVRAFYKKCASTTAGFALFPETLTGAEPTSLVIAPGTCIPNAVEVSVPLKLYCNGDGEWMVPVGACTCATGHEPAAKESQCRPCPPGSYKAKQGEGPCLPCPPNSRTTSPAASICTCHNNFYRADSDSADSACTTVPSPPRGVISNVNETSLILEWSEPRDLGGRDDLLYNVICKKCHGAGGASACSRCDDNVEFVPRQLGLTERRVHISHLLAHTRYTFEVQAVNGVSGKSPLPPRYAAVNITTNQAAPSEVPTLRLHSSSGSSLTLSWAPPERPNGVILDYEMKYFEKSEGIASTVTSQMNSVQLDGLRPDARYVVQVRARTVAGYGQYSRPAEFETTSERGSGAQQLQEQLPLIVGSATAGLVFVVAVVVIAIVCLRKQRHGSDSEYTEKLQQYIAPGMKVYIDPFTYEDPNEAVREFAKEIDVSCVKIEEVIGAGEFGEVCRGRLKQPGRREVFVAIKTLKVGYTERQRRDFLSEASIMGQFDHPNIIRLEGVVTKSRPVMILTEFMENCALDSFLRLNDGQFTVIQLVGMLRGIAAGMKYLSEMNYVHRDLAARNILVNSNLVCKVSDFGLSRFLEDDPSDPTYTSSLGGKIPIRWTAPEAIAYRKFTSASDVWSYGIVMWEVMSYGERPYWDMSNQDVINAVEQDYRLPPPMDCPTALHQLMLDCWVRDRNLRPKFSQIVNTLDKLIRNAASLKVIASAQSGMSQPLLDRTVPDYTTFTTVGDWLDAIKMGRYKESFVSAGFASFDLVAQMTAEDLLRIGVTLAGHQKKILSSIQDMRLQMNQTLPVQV
The settings on record: at 0.1 µM.

Assay [13] deals with T3, Ephrin type-B receptor 3 (Homo sapiens). The settings on record: at 1 µM.
Assay [14] has as its target T4, Ephrin type-B receptor 4 (Homo sapiens) (UniProt P54760).
T4 sequence (whole entry): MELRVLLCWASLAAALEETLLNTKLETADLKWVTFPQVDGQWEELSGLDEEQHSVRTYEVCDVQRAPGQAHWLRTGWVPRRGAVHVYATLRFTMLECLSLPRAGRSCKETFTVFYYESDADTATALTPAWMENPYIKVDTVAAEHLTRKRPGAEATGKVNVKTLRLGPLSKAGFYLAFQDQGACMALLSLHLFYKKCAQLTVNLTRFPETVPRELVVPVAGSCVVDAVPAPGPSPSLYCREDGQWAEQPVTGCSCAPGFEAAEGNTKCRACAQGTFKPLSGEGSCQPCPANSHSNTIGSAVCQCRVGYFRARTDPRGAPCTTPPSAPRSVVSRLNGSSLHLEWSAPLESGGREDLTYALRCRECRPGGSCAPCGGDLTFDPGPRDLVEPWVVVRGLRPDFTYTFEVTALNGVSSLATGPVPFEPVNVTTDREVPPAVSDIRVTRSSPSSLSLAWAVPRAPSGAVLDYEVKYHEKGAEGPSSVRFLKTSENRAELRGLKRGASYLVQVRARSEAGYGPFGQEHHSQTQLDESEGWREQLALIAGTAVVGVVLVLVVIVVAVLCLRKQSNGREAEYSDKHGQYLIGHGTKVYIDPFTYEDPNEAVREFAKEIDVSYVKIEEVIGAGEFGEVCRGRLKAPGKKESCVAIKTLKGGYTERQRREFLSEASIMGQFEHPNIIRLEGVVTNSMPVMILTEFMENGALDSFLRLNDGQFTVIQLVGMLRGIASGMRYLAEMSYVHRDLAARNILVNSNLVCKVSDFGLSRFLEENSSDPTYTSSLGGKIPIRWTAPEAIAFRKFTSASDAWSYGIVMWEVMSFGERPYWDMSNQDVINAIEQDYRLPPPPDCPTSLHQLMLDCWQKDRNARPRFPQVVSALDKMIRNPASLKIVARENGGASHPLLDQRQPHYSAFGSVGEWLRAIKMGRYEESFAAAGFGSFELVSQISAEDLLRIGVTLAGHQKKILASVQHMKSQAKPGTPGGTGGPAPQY
The settings on record: at 0.1 µM.

Assay [15] has as its target T4, Ephrin type-B receptor 4 (Homo sapiens). The note with it: at 1 µM.
For assay [16], the target named is Receptor tyrosine-protein kinase erbB-2 (Homo sapiens) (UniProt P04626). The note with it: at 0.1 µM.
Assay [17] has the same target. The note with it: at 1 µM.
In assay [18] the target is Receptor tyrosine-protein kinase erbB-4 (Homo sapiens) (UniProt Q15303). The settings on record: at 0.1 µM.
The target is the same in assay [19]. The note with it: at 1 µM.
Assay [20] deals with Tyrosine-protein kinase Fer (Homo sapiens) (UniProt P16591). The note with it: at 0.1 µM.
Sequence of Tyrosine-protein kinase Fer (Homo sapiens) (P16591 whole entry, looked up): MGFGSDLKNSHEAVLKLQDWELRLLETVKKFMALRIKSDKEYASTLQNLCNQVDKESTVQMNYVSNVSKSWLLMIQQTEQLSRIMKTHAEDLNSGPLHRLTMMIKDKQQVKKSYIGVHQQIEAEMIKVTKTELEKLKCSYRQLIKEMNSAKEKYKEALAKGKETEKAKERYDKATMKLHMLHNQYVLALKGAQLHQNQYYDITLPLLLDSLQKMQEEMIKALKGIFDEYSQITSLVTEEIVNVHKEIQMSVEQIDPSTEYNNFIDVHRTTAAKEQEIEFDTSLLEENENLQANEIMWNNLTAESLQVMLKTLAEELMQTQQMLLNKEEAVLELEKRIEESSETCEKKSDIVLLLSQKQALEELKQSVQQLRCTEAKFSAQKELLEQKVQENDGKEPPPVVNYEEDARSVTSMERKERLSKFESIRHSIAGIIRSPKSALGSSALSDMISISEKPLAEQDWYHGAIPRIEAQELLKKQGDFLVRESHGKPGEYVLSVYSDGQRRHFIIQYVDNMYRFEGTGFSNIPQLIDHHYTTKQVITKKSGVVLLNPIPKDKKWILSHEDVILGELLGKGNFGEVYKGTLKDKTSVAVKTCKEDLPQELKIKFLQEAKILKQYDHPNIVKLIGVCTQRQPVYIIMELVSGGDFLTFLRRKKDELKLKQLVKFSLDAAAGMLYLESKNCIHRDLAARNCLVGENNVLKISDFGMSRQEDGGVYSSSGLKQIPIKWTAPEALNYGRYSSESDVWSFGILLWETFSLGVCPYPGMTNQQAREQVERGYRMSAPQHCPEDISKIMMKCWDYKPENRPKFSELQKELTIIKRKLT

Sequence of Epidermal growth factor receptor (Homo sapiens), P00533 [L858R,T790M] (P00533 whole entry T790M/L858R, looked up): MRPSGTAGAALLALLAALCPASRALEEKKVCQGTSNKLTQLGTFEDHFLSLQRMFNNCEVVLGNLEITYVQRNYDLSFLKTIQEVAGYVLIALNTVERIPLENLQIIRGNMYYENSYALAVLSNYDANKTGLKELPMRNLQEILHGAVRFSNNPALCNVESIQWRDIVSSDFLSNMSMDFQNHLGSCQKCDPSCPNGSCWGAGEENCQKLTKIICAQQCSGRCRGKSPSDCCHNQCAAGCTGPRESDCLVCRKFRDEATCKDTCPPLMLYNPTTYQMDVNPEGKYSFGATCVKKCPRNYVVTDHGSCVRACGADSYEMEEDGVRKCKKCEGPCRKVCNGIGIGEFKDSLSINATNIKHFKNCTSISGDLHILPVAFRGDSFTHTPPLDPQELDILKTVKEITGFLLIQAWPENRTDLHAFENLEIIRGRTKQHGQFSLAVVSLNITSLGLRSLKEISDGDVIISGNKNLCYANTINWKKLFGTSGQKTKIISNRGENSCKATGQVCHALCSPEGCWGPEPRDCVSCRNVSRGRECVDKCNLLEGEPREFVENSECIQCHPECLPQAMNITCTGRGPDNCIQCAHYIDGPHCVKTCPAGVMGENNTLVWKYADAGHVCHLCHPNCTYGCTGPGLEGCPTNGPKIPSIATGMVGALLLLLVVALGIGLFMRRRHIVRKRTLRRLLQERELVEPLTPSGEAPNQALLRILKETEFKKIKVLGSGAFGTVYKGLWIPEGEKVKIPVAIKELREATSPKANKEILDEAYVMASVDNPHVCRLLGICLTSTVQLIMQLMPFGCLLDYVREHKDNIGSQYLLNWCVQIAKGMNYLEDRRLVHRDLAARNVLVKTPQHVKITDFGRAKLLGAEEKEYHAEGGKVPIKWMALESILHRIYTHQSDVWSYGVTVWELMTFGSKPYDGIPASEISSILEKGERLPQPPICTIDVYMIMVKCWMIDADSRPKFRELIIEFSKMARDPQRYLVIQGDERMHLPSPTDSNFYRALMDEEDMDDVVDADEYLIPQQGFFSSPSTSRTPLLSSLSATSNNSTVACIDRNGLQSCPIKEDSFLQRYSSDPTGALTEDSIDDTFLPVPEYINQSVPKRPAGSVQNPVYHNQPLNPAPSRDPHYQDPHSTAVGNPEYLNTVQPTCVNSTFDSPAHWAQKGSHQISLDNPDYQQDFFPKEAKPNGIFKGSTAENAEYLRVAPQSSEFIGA
Sequence of Ephrin type-A receptor 2 (Homo sapiens) (P29317 whole entry): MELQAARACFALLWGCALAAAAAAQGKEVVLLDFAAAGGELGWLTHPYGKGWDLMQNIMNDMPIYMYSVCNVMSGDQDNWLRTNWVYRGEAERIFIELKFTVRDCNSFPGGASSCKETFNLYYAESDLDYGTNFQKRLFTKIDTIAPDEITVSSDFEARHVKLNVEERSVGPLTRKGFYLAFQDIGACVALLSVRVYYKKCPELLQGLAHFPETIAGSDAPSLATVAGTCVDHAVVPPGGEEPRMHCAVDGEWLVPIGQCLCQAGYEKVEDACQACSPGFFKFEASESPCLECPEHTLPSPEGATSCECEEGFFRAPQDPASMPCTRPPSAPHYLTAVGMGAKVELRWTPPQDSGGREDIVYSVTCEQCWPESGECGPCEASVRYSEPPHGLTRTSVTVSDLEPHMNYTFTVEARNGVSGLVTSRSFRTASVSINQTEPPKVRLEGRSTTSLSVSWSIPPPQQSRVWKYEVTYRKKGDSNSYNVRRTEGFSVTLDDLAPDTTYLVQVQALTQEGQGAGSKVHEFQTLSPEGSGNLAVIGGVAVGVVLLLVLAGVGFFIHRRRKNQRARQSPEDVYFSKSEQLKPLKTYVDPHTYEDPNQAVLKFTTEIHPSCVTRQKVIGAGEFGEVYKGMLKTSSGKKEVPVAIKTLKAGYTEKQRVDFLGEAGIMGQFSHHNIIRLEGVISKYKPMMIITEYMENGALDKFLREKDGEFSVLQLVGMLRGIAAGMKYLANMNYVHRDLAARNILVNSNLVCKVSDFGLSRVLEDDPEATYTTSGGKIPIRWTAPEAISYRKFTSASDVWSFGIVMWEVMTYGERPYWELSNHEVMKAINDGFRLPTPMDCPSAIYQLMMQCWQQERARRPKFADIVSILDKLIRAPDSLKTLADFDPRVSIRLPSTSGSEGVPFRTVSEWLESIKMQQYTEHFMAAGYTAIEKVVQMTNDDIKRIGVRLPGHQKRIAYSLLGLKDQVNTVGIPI
Sequence of Ephrin type-A receptor 4 (Homo sapiens) (P54764 whole entry): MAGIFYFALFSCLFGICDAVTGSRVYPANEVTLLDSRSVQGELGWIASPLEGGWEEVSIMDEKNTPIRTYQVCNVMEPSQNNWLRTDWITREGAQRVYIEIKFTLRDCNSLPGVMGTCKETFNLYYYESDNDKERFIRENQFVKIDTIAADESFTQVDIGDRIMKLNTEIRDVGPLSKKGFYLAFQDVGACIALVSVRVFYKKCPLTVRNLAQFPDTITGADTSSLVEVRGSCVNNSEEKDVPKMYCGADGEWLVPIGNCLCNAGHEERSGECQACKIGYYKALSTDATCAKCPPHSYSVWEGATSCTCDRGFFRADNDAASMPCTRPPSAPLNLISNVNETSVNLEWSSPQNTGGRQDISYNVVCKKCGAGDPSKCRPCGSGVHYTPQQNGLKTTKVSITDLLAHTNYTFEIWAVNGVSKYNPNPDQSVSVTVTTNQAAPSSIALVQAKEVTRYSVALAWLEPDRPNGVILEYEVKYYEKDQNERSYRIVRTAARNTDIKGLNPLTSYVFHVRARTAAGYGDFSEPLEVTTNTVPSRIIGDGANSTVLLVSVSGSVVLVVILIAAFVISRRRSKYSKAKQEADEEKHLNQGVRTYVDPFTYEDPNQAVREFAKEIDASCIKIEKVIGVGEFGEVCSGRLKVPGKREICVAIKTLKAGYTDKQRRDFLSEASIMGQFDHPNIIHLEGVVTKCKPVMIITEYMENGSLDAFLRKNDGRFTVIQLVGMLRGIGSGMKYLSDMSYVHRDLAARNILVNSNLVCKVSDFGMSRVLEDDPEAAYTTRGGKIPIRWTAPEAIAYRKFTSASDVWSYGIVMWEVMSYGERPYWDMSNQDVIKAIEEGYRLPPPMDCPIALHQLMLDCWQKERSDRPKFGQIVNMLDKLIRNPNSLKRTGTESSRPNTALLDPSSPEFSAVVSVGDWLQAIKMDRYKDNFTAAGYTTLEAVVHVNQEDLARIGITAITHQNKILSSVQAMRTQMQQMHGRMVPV

As a reminder, the inhibition is the relative decrease from the control value, in per cent. In the case of `COc1cccc(-c2c[nH]c3c(N/N=C/c4ccncc4)ncnc23)c1`, the inhibition was determined as 2.55% in [1]; 2.51% in [2]; 22.9% in assay [3]; 3.62% in assay [4]; 14.6% in assay [5]; 3.44% in [6]. Also, the inhibition in assay [7] turned out to be 6.01%; in assay [8], 8.17%; in assay [9], 30.5%; in [10], 10.3%; in assay [11], 25.9%; in assay [12], 3.32%. Also, the inhibition was -5.7% in assay [13]; 3.21% in assay [14]; 13.5% in [15]; 0.26% in assay [16]; 2.47% in assay [17]; 8.94% in [18]. In addition, the figures for the inhibition in [19] and in [20] were 21.9% and 4.27%, respectively.
As to `COc1ccc(-c2cc3c(N)ncnc3o2)cc1`, the inhibition in assay [1] is -2.06%; in assay [2], -0.41%; in assay [3], -0.81%; in [4] it was -3.93%; in assay [5], -2.53%; in assay [6], -3.56%. Also, the inhibition in [7] is -2.59%; in assay [8], -2.85%; in assay [9] it was 1.4%; in assay [10], -3.46%; in [11], 4.07%; in assay [12], -1.39%. Moreover, the inhibition is 0.05% in assay [13]; 0.49% in assay [14]; 0.16% in [15]; -0.84% in [16]; 0.38% in assay [17]; -1.91% in [18]. The inhibition in assay [19] is 1.85%; in [20] it was -0.15%.
With `COC(=O)c1sc(-n2cnc3cc(OC)c(OC)cc32)cc1OCc1ccccc1C(F)(F)F`, the inhibition in assay [1] was -0.3%; in assay [2] it was -1.64%; in assay [3], 1.53%; in [4], 2.23%; in assay [5], 3.86%; in assay [6], 4.53%. The inhibition in [7] came to 3.54%; in assay [8] it was 9.09%; in [9], 4.17%; in assay [10], 6.43%; in assay [11], 10.3%; in [12], 7.34%. Moreover, the inhibition is 6.47% in assay [13]; 2.86% in assay [14]; 3.16% in [15]; 3.29% in assay [16]; -2.49% in assay [17]; 8.62% in assay [18]. For the same compound, the results for the inhibition in assay [19] and in [20] were 11% and 1.07%, respectively.
